Assay outcomes as filed in PubChem BioAssay.
A selection: hits, their analogues and other compounds. The true share with any hit is near 21%.
HCV inh = qHTS Assay for Inhibitors of Hepatitis C Virus (HCV); Huh7.5.1 HCVcc-Cre infection, luciferase reporter, 44 h; Potency, µM (series often up to 41.8 µM), for inactives: top-dose activity change, negative = inhibition, usual class: inhibitors; 3.4% of 340,000 active; further: potency means the concentration at half of the fitted maximal effect; on the % scale 0 is the no-effect control and ±100 the full control effect
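HCVcc-Cre virus at an moi near 0.5 was added right after compound to cells cultured 4 h from seeding (1,000 cells/well). Luciferase activity was determined 44 h later, 15 min after substrate addition at RT.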
Cycloheximide cs = Cycloheximide Counterscreen for Small Molecule Inhibitors of Shiga Toxin. cell reporter, cycloheximide protein synthesis inhibition counterscreen. max response, %. 12% of 300,000 active. AID 2314, 2010; in the data active means max response mostly above about 13%, no sharp cut-off; inactive means mostly below about 14%; further: read at 38.3 µM for the half of the compounds with a filed dose; 0% is about no effect
Pf growth 96h = Primary qHTS for delayed death inhibitors of the malarial parasite plastid, 96 hour incubation | Potency, µM (doses to about 28.7 µM), inactives show at the highest dose activity change, negative = inhibition, usual class: inhibitors | P. falciparum luciferase reporter growth, 96 h | 6.9% of 320,000 active; further: potency means the concentration at half of the fitted maximal effect; on the % scale 0 is the no-effect control and ±100 the full control effect
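Delayed-death screen, second-generation endpoint: infected erythrocytes, 2% hematocrit, 0.05% parasitemia final; 96 hours at 37 C, 5% CO2; luciferase detection reagent; luminescence decrease equals reduced growth.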
Shiga inhibitor = A qHTS for Small Molecule Inhibitors of Shiga Toxin; Vero cells, Shiga toxin protein synthesis inhibition reporter; inhibition, % at 38.7 µM; 9.2% of 290,000 active; in the data active means inhibition mostly above about 28%, no sharp cut-off; inactive means mostly below about 43%; further: 0% is about no effect
AMA1 RON2 block = qHTS for Inhibitors of AMA1-RON; Towards Development of Antimalarial Drug Lead: Primary Screen; Plasmodium falciparum AMA1 (3D7) - RON2 peptide interaction; AlphaScreen AMA1-biotinylated RON2 peptide binding; Potency, µM (series often up to 58.2 µM), for inactives: at the top dose activity change, negative = inhibition, actives largely listed as inhibitors; 0.2% of 360,000 active; AID 720542, 2013;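 further: potency means the concentration at half of the fitted maximal effect; 0% = vehicle wells and -100% = peptide control; nearly all actives have a fitted effect of over 45% in size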
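AMA1 (3D7) with his tag at 25 nM final met compounds first, then biotinylated RON2 peptide at 25 nM; detection used donor plus acceptor beads, 10 µg/mL apiece, read by AlphaScreen after 30 min at room temperature.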
Pf growth 48h = Primary qHTS for delayed death inhibitors of the malarial parasite plastid, 48 hour incubation; AID 504832, 2011; 5.9% of 310,000 active; Potency, µM (highest dose often 28.7 µM), for the others: top-dose activity change, negative = inhibition, usual class: inhibitors; P. falciparum luciferase growth in erythrocytes, 48 h; further: potency means the concentration at half of the fitted maximal effect; on the % scale 0 is the no-effect control and ±100 the full control effect
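Cell-based growth assay: transgenic P. falciparum expressing firefly luciferase, cultured in red cells within RPMI 1640 containing 0.5% w/v Albumax, 24 mM bicarbonate and gentamycin. A drop in luciferase activity indicates inhibition.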
Starred values were filed as active, the others as inactive; i = inactive; ? = inconclusive; . = not tested or not shown; [ ] = dose if it differs, or a comment. Unless noted, the call rests on the fitted dose curve; in most records, active means well fitted curve in the direction sought with a large enough effect; inconclusive means small, poorly fitted or top-dose-only effect, or another doubt; inactive means no such curve, though single readings can be large; an effect the other way counts as inactive or inconclusive.

SMILES | HCV inh | Cycloheximide cs | Pf growth 96h | Shiga inhibitor | AMA1 RON2 block | Pf growth 48h
CS(=O)c1ccccc1COC(=O)Nc1ccc(Cl)cc1 (stereo unspecified) | -9.5% | 15.8* | ? | 35.8 | 0.8% | -4.8%
Cc1cn(C2CCCCO2)c(=O)[nH]c1=O (stereo unspecified) | 2.4% | . | . | . | 2.5% | .
CCOC(=O)c1c(NC(=O)COC(=O)Cc2n[nH]c(=O)c3ccccc23)sc(C(=O)NC)c1C | 3.7% | . | . | . | 16.3% | .
CN1CCN(c2ccc(S(=O)(=O)N3CCCCC3)cc2NC(=O)c2cccc([N+](=O)[O-])c2)CC1 | ? | -2.4 | 0.0% | -8.6 | -17.8% | -23.4%
COCC(C)NC(=O)c1cc(-c2ccccc2OC)on1 (stereo unspecified) | ? | 41.0* | -4.7% | 38.6* | 8.5% | 80.1%
Clc1ccccc1-c1ncc2ccccn12 | 4.9% | 15.0 | 176.2% | -7.8 | -6.0% | ?
O=S(=O)(c1ccccc1)N1c2cc(Cl)ccc2Oc2nc3ccccc3nc21 | ? | 65.5* | ? | 94.1* | -10.7% | ?
O=C1C(Cl)=C(Nc2cccc(O)c2)C(=O)N1Cc1ccccc1 | -1.0% | 0.9 | 4.65µM* | -4.8 | -25.8% | -23.6%
O=C(C1CCN(S(=O)(=O)c2cccc3nsnc23)CC1)N1CC=C(c2ccccc2)CC1 | ? | -1.4 | 45.0% | -5.3 | -11.0% | ?
CSCCC(C(=O)N1CC2(C)CC1CC(C)(C)C2)N1C(=O)c2ccccc2C1=O (stereo unspecified) | 2.8% | -2.2 | 13.1µM* | -3.9 | -0.6% | -21.9%
O=C(C[C@@H]1C/C=C\C[C@@H](Cc2ccc(F)cc2)C(=O)OC[C@@H](Cc2ccccc2)NC1=O)N[C@H](CO)Cc1ccccc1 | 11.7% | . | . | . | -2.4% | .
O=C(NCc1ccco1)C1CCN(c2ccc(S(=O)(=O)N3CCOCC3)cc2[N+](=O)[O-])CC1 | -6.6% | -0.5 | ? | -19.0 | 2.5% | ?
CCC(CC)NC(=O)c1cccc([N+](=O)[O-])c1C | 0.2% | 1.2 | 1.31µM* | -9.3 | 5.7% | 8.0%
O=C(OCC#CCSc1nnc(-c2ccncc2)o1)c1cccs1 | 20.5% | -1.0 | 11.7µM* | -3.7 | -6.3% | -7.6%
O=C(CC1COc2ccccc2O1)NCCc1ccccc1 (stereo unspecified) | -14.2% | 51.7* | -42.4% | 64.0* | 4.3% | 40.5%
COc1cc2c(cc1OC)C(=Cc1ccc(N(C)C)cc1)C=C2 | 10µM* | . | . | . | 8.91µM* | .
O=C(Nc1nc2ccc(F)cc2s1)c1cccs1 | -24.1% | 49.6* | ? | 126.0* | -6.8% | 351.7%
Cc1cc(C(=O)N2CCC(Cc3ccccc3)CC2)c(C)o1 | -9.1% | -3.4 | 18.7% | -5.6 | -1.6% | ?
C[C@@H](NC(=O)[C@@H]1CCCN1C(=O)[C@@H]1CCCN1C(=O)OC(C)(C)C)c1ccccc1 | . | . | . | . | 3.5% | .
Cc1ccc(NN=C2c3ccccc3-c3ccccc32)cc1 | ? | 48.3* | 184.9% | 69.7* | -10.3% | 106.3%
COc1cc(/C=N/Nc2ncc(C(F)(F)F)cc2Cl)cc(OC)c1O | -6.4% | 13.3 | 57.5% | -8.6 | 22.6% | 42.4%
N#Cc1ccc(/C=N/NC(=O)c2ccccc2F)cc1 | 14.2% | 12.0 | 96.5% | 12.7 | 3.3% | 139.5%
Cc1sc2ncnc(N3CCN(CCOc4ccc(Cl)cc4)CC3)c2c1C | 10µM* | -1.3 | 12.9% | 5.3 | -13.3% | .
O=C(NCCc1ccc2c(c1)OCCO2)c1ccc(F)cc1 | ? | 34.2* | 284.1% | 54.6 | -14.4% | 23.9%
CCOc1ncccc1C(=O)Nc1ccc(-c2cn3ccsc3n2)cc1 | -10.3% | -3.9 | ? | 21.4 | -20.6% | -21.3%
SMILES | HCV inh | Cycloheximide cs | Pf growth 96h | Shiga inhibitor | AMA1 RON2 block | Pf growth 48h
C[C@@H]1CN([C@@H](C)CO)C(=O)CCCn2nncc2CO[C@H]1CN(C)S(C)(=O)=O | . | . | . | . | 21.8% | .
Cc1noc(C)c1COC(=O)c1cc2c3ccccc3n(C)c2s1 | 11.2µM* | 9.1 | ? | 12.4 | 0.0% | ?
COc1cccc(C(=O)/C=C/Nc2ccc(S(=O)(=O)Nc3cccc(C(C)=O)c3)cc2)c1 | ? | 57.0* | ? | 96.7* | -7.8% | -72.8%
N=C1C(c2nc3ccccc3s2)=C(O)CN1CCCO | 11.1% | 14.0 | . | -12.3 | -7.7% | 19.7%
COc1ccc2c(c1OC)C(=O)N1c3cccc(Cl)c3C(=O)OC21 (stereo unspecified) | 19.5% | 4.0 | ? | 1.3 | -3.7% | 4.4%
Cc1cc(C(=O)CN2C(=O)C(=O)N(CCC3=CCCCC3)C2=O)c(C)n1C | 21.1% | . | . | . | 20.0%[11.6 µM] | .
Cc1csc(NC(=O)c2cncc(Br)c2)n1 | -3.6% | 53.2* | i | 56.7 | -5.1% | i
O=c1cc(-c2ccccc2Cl)oc2cc(O)cc(O)c12 | -1.6%[8.37 µM] | 45.8* | 59.4% | 93.6* | -0.6% | 104.6%
Cc1ccc(-c2noc(C3CCCCC3)n2)cc1 | 4.4% | 26.5 | 73.4% | 50.0* | 26.1% | 113.3%
Cc1cccc(NS(=O)(=O)c2ccc(C(=O)N3CCCCCC3)cc2)c1C | -2.9% | . | -19.3% | . | -8.2% | ?
CCOC(=O)CSc1nnc(NC(=O)CN2CCCCC2)s1 | -6.4% | -5.9 | -3.4% | -1.8 | 27.9% | ?
CC(=O)NCc1nc2ccccc2n1Cc1ccccc1F | 13.3% | -3.2 | 2.08µM* | -4.1 | -16.8% | 34.5%
O=C(CSc1ncn[nH]1)c1cc2ccccc2o1 | 4.5% | 19.7* | 16.7% | 43.0 | 23.7% | 0.0%
COc1ccccc1N1CCN(C(=O)c2ccc(Cl)c(S(=O)(=O)NCc3ccco3)c2)CC1 | 8.91µM* | 28.4* | . | 66.2 | 14.4% | ?
